PubChem BioAssay (NCATS)
“And” between values parts separate entries of the source, which are not always exact repeats. Identical values can stand only once. Records with an inconclusive call do not appear. Where a structure was tested more than once in an assay, its records may differ in their call. The source made the active and inactive calls. Unless noted, the call rests on the fitted dose curve; in most records, active means well fitted curve in the direction sought with a large enough effect; inconclusive means small, poorly fitted or top-dose-only effect, or another doubt; inactive means no such curve, though single readings can be large; an effect the other way counts as inactive or inconclusive.

How the values were obtained:
C33A = assay: Primary qHTS to identify gynecologic anti-cancer compounds using libraries of approved drugs and bioactive compounds (AID 1345084); details: Gynecologic cancer cell panel viability, ATPlite luminescence, 48 h; series mostly up to 57.5 µM; further: nearly all actives have a fitted effect of over 55% in size; further: potency means the concentration at half of the fitted maximal effect
Outline: (§1)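 Cell viability after 48 h drug treatment, ATPlite luminescence readout; five doses.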

CAOV3 = assay: as above; details: Gynecologic cancer cell panel viability, ATPlite luminescence, 48 h; series mostly up to 57.5 µM
Outline: as §1

CASKI = assay: as above; details: Gynecologic cancer cell panel viability, ATPlite luminescence, 48 h; series mostly up to 57.5 µM
Outline: as §1

Es-2 = assay: as above; details: Gynecologic cancer cell panel viability, ATPlite luminescence, 48 h; series mostly up to 57.5 µM
Outline: as §1

HeLa = assay: as above; details: Gynecologic cancer cell panel viability, ATPlite luminescence, 48 h; series mostly up to 57.5 µM
Outline: as §1

Hek293T = assay: as above; details: Gynecologic cancer cell panel viability, ATPlite luminescence, 48 h, control line for the selectivity index; series mostly up to 57.5 µM
Outline: as §1

OV90 = assay: as above; details: Gynecologic cancer cell panel viability, ATPlite luminescence, 48 h; series mostly up to 57.5 µM
Outline: as §1

PA-1 = assay: as above; details: Gynecologic cancer cell panel viability, ATPlite luminescence, 48 h; series mostly up to 57.5 µM
Outline: as §1

SKOV3 = assay: as above; details: Gynecologic cancer cell panel viability, ATPlite luminescence, 48 h; series mostly up to 57.5 µM
Outline: as §1

Tov-21-G = assay: as above; details: Gynecologic cancer cell panel viability, ATPlite luminescence, 48 h; series mostly up to 57.5 µM
Outline: as §1

Tov112D = assay: as above; details: Gynecologic cancer cell panel viability, ATPlite luminescence, 48 h; series mostly up to 57.5 µM
Outline: as §1

[1] = Drug repurposing screens with cells derived from glioblastoma tumor samples (AID 1345199); details: GBM patient neurospheres viability, ATP luminescence, 48 h; further: nearly all actives have a fitted effect of over 40% in size; further: potency means the concentration at half of the fitted maximal effect; on activity, negative = cell killing: on the % scale 0 is the no-effect control and ±100 the full control effect
Outline: (§2)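 Primary testing used CD133+ neurospheres from four GBM patients, seven concentrations, 48 h exposure and ATP-based viability; confirmation added three slower-growing patient lines.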

JEG-3 = assay: Primary qHTS to identify gynecologic anti-cancer compounds using libraries of approved drugs and bioactive compounds (AID 1345084); details: Gynecologic cancer cell panel viability, ATPlite luminescence, 48 h; series mostly up to 57.5 µM; further: nearly all actives have a fitted effect of over 55% in size; further: potency means the concentration at half of the fitted maximal effect
Outline: as §1

astro = assay: Drug repurposing screens with cells derived from glioblastoma tumor samples (AID 1345199); details: viability, ATP luminescence, 48 h; series mostly up to 45.9 µM; further: nearly all actives have a fitted effect of over 40% in size; further: potency means the concentration at half of the fitted maximal effect; on activity, negative = cell killing: on the % scale 0 is the no-effect control and ±100 the full control effect
Outline: as §2

[2] = qHTS assay to identify inhibitors of the type 1 interferon - major histocompatibility complex class I in skeletal muscle: Counter screen cell viability and HiBit confirmation (AID 1347412); details: iHSKM muscle cells + IFN-b, HiBiT or CellTiter-Glo, 24 h; further: nearly all actives have a fitted effect of over 60% in size; further: potency means the concentration at half of the fitted maximal effect; on activity change, negative = inhibition: on the % scale 0 is the no-effect control and ±100 the full control effect
Outline: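 After 24 h with human IFN-beta (4 ng/ml) and compound titrations (top 46 uM final, 1:3, 12 points), HLA-B HiBit myoblasts were lysed for either Nano-Glo HiBiT luminescence or CellTiter Glo viability on paired plates.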

[3] = molecular target: Nuclear receptor subfamily 1 group I member 2 (Rattus norvegicus) (UniProt Q9R1A7); assay: qHTS assay for small molecule activators of the rat pregnane X receptor (rPXR) signaling pathway (AID 651751; call rule not given here; further: 0% is about no effect); details: rPXR reporter cells, luciferase (One-Glo), 24 h
Chain of Nuclear receptor subfamily 1 group I member 2 (Rattus norvegicus) (Q9R1A7 whole entry, looked up): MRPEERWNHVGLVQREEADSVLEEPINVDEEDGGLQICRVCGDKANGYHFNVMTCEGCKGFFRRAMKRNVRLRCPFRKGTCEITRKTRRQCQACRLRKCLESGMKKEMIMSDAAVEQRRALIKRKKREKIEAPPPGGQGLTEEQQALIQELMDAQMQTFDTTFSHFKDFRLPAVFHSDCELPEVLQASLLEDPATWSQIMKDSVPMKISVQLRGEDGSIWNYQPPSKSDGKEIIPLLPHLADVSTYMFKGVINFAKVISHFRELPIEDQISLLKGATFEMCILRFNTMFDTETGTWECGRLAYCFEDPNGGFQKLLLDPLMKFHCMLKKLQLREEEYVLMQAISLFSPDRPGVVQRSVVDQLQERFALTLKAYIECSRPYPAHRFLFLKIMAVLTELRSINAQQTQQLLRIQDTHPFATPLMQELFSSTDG

[4] = qHTS assay for small molecule activators of the human pregnane X receptor (PXR) signaling pathway (AID 720659; call rule not given here; further: 0% is about no effect)
[5] = at 46.1 µM (top of the series), tumour line C
[6] = at 20 µM (top of the series), tumour line C
[7] = at 21.2 µM (top of the series), tumour line B
[8] = at 21.2 µM (top of the series), tumour line D
[9] = at 21.3 µM (top of the series), tumour line A
[10] = at 45.9 µM (top of the series), tumour line B
[11] = at 45.9 µM (top of the series), tumour line D
[12] = at 46 µM (top of the series), tumour line A

CC(C)OC(=O)C(C(=O)OC(C)C)=C1SC=CS1
active: Potency (SKOV3) 25.1 µM | Potency ([1]; tumour line A) 11.2 µM
inactive: Potency (C33A) | Potency (CAOV3) | Potency (CASKI) | Potency (Es-2) | Potency (HeLa) | Potency (Hek293T) | Potency (OV90) | Potency (PA-1) | Potency (Tov-21-G) | Potency (Tov112D) | activity, negative = cell killing [1, 5] -18.3%

CO[C@@H]1[C@@H](OC(N)=O)[C@@H](O)[C@H](Oc2ccc3c(O)c(NC(=O)c4ccc(O)c(CC=C(C)C)c4)c(=O)oc3c2C)OC1(C)C
inactive: Potency (C33A) | Potency (CAOV3) | Potency (CASKI) | Potency (HeLa) | Potency (Hek293T) | Potency (JEG-3) | Potency (OV90) | Potency (PA-1) | Potency (SKOV3) | Potency (Tov-21-G) | Potency (Tov112D) | activity, negative = cell killing [1, 6] -4.06% | activity, negative = cell killing [1, 7] -5.36% | activity, negative = cell killing [1, 8] -2.99% | activity, negative = cell killing [1, 9] -27.7% | Potency (astro)

Cc1oc(=O)oc1CN1CCN(c2cc3c(cc2F)c(=O)c(C(=O)O)c2n3C(C)S2)CC1 (stereo not given)
inactive: Potency (C33A) | Potency (CAOV3) | Potency (CASKI) | Potency (Es-2) | Potency (HeLa) | Potency (Hek293T) | Potency (JEG-3) | Potency (OV90) | Potency (PA-1) | Potency (Tov-21-G) | Potency (Tov112D) | activity, negative = cell killing [1, 10] -20.2% | activity, negative = cell killing [1, 11] 7.6% | activity, negative = cell killing [1, 12] -22.8% | activity, negative = cell killing [1, 5] -0.513%

CC(C)C[C@H](NC(=O)[C@H](CCc1ccccc1)NC(=O)CN1CCOCC1)C(=O)N[C@@H](Cc1ccccc1)C(=O)N[C@@H](CC(C)C)C(=O)[C@@]1(C)CO1
active: Potency (C33A) 0.316 µM | Potency (CASKI) 0.316 µM | Potency (Es-2) 0.316 µM | Potency (HeLa) 0.794 µM | Potency (Hek293T) 0.251 µM | Potency (OV90) 0.251 µM | Potency (PA-1) 0.0891 µM | Potency (SKOV3) 0.251 µM | Potency (Tov-21-G) 0.251 µM | Potency (Tov112D) 0.708 µM | Potency (astro) 0.708 µM | Potency ([2]; HiBiT) 0.0883 µM
inactive: Potency (JEG-3)

COc1cc(NS(=O)(=O)c2ccc(N)cc2)nc(OC)n1
inactive: Potency (C33A) | Potency (CAOV3) | Potency (CASKI) | Potency (Es-2) | Potency (HeLa) | Potency (Hek293T) | Potency (JEG-3) | Potency (PA-1) | Potency (SKOV3) | Potency (Tov-21-G) | Potency (Tov112D) | activity, negative = cell killing [1, 6] -7.42% | activity, negative = cell killing [1, 7] -12.9% | activity, negative = cell killing [1, 8] -12.1% | activity, negative = cell killing [1, 9] -9.97% | Potency (astro)

S=P(N1CC1)(N1CC1)N1CC1
inactive: Potency (C33A) | Potency (CAOV3) | Potency (Es-2) | Potency (HeLa) | Potency (Hek293T) | Potency (JEG-3) | Potency (PA-1) | Potency (SKOV3) | Potency (Tov-21-G) | Potency (Tov112D) | activity, negative = cell killing [1, 10] -13.6% | activity, negative = cell killing [1, 11] -2.85% | activity, negative = cell killing [1, 5] -0.68% | activity, negative = cell killing ([1]; at 91.6 µM (top of the series), tumour line B) -15.1% | activity, negative = cell killing ([1]; at 91.6 µM (top of the series), tumour line D) -14.2% | activity, negative = cell killing ([1]; at 99.2 µM (top of the series), tumour line C) -13% | Potency (astro) | max response [3] 2.63%

CCCc1nc(C)c2c(=O)[nH]c(-c3cc(S(=O)(=O)N4CCN(CC)CC4)ccc3OCC)nn12
active: Potency ([1]; tumour line A) 17.8 µM
inactive: Potency (C33A) | Potency (CAOV3) | Potency (CASKI) | Potency (Es-2) | Potency (HeLa) | Potency (Hek293T) | Potency (JEG-3) | Potency (OV90) | Potency (SKOV3) | Potency (Tov-21-G) | Potency (Tov112D) | activity, negative = cell killing [1, 10] -13% | activity, negative = cell killing [1, 11] -20.9% | activity, negative = cell killing [1, 5] -8.37% | Potency (astro)

CO[C@@]12[C@H](COC(N)=O)C3=C(C(=O)C(C)=C(N)C3=O)N1C[C@@H]1N[C@@H]12
active: Potency (CAOV3) 3.55 µM | Potency (CASKI) 8.91 µM | Potency (Es-2) 4.47 µM | Potency (OV90) 17.8 µM | Potency (Tov-21-G) 14.1 µM | Potency (Tov112D) 0.794 µM
inactive: Potency (C33A) | activity, negative = cell killing [1, 10] -14.3% | activity, negative = cell killing [1, 11] -12.4% | activity, negative = cell killing [1, 12] -9.83% | activity, negative = cell killing [1, 5] -16.3%

NC1(c2ccc(-c3nc4ccn5c(=O)[nH]nc5c4cc3-c3ccccc3)cc2)CCC1
active: Potency (Hek293T) 3.55 µM | Potency (OV90) 2 µM | Potency (PA-1) 22.4 µM | Potency (SKOV3) 11.2 µM
inactive: Potency (C33A) | Potency (CAOV3) | Potency (Es-2) | Potency (HeLa) | Potency (Tov112D)

CCCCCCNC(=O)n1cc(F)c(=O)[nH]c1=O
inactive: Potency (C33A) | Potency (CAOV3) | Potency (CASKI) | Potency (HeLa) | Potency (Hek293T) | Potency (OV90) | Potency (Tov112D) | activity, negative = cell killing [1, 5] -20.6%

Nc1nc(N)c2nc(CNc3ccc(C(=O)NC(CCC(=O)O)C(=O)O)cc3)cnc2n1 (stereo not given)
inactive: max response [3] -7.99% | outcome [4]

CC(C)NCC(O)c1ccc(NS(C)(=O)=O)cc1 (stereo not given)
inactive: activity, negative = cell killing [1, 10] -3.14% and -4.61% | activity, negative = cell killing [1, 11] -13.7% and -17.7% | activity, negative = cell killing [1, 12] -32.2% | activity, negative = cell killing [1, 5] -4.94% and -17% | Potency (astro)

COc1ccc2cc3[n+](cc2c1OC)CCc1cc2c(cc1-3)OCO2
inactive: Potency (Tov-21-G) | max response [3] 6.2% | outcome [4]
active: Potency (C33A) 8.91 µM | Potency (CASKI) 2.24 µM | Potency (Es-2) 15.8 µM | Potency (OV90) 5.62 µM | Potency (astro) 6.31 µM

Nc1nc(=S)c2[nH]cnc2[nH]1
active: Potency (CASKI) 3.55 µM | Potency (Es-2) 7.08 µM | Potency (HeLa) 1.41 µM | Potency (JEG-3) 3.16 µM | Potency (OV90) 8.91 µM | Potency (PA-1) 3.55 µM | Potency (Tov-21-G) 3.55 µM | Potency (Tov112D) 1.41 µM

CCN(CC)CC#CCOC(=O)C(O)(c1ccccc1)C1CCCCC1 (stereo not given)
inactive: activity, negative = cell killing [1, 10] -22.3% | Potency (astro)
active: Potency ([1]; tumour line A) 10 µM | Potency ([1]; tumour line C) 20.6 µM

NC(N)=NC(N)=NCCc1ccccc1
inactive: Potency (CAOV3) | Potency (HeLa) | Potency (Hek293T) | Potency (JEG-3) | Potency (Tov-21-G) | Potency (Tov112D) | activity, negative = cell killing [1, 7] -24.6% | activity, negative = cell killing [1, 9] -28.1% | activity, negative = cell killing [1, 10] -14.4% | Potency (astro) | outcome [4]
active: Potency (SKOV3) 14.1 µM | Potency ([1]; tumour line D) 25.1 µM

COC(=O)Nc1nc2ccc(C(=O)c3ccccc3)cc2[nH]1
active: Potency (Es-2) 2.82 µM | Potency (HeLa) 1 µM | Potency (OV90) 8.91 µM | Potency (PA-1) 1.41 µM | Potency (Tov112D) 1.58 µM | Potency ([1]; tumour line A) 0.158 µM
inactive: Potency (CAOV3) | activity, negative = cell killing [1, 6] -22.4% | activity change, negative = inhibition ([2]; Viability, at 45.9 µM (top of the series)) -33.9%

CC(=O)[C@H]1CC[C@H]2[C@@H]3CCC4=CC(=O)CC[C@]4(C)[C@H]3CC[C@]12C
inactive: activity, negative = cell killing [1, 10] -26.3% | Potency (astro)
active: Potency ([1]; tumour line D) 12.6 µM

Cc1c(-c2ccc(O)cc2)n(Cc2ccc(OCCN3CCCCCC3)cc2)c2ccc(O)cc12
inactive: Potency (Hek293T) | Potency (JEG-3) | Potency (Tov-21-G)
